Results as given in PubChem BioAssay (EPA / NIEHS).
The source made the active and inactive calls. Rule for the calls: active = hit-call score of the fitted dose curve at least 0.9, where 1 is the maximum; inactive = score below 0.9.

How the values were obtained:
Conditions in all cases: mRNA level, 48 h; actives raise or lower the signal
[1] = read-out: Ezrin (EZR), EZR (gene 7430); assay: LTEA_HepaRG_EZR: Life Technologies and Expression Analysis (LTEA) Assay for Ezrin (EZR) using HepaRG (AID 2283491)
Method in brief: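 Gain or loss of EZR mRNA is scored relative to 0.5% DMSO in human HepaRG cultures treated 48 h with test chemicals in duplicate, eight half-log concentrations from 100 uM.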

[2] = read-out: Cytochrome P450 3A7 (Homo sapiens) (UniProt P24462); assay: LTEA_HepaRG_CYP3A7: Life Technologies and Expression Analysis (LTEA) Assay for CYP3A7 using HepaRG (AID 2283492)
Method in brief: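 Differentiated HepaRG cells in serum-free induction medium exposed 48 h in duplicate to 8-point half-log series from 100 uM top in 0.5% DMSO. CYP3A7 mRNA by qRT-PCR, normalized to ACTB/GAPDH/POLR2A, bidirectional fit versus DMSO.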

CYP3A5 (gene 1577) = assay: LTEA_HepaRG_CYP3A5: Life Technologies and Expression Analysis (LTEA) Assay for CYP3A5 using HepaRG (AID 2283493)
Method in brief: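 Human HepaRG hepatic cells receive 48 h chemical treatment at eight concentrations (half-log steps from 100 uM) in 0.5% DMSO. Expression of CYP3A5 is quantified by Fluidigm qRT-PCR and normalized to three reference genes.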

[3] = read-out: Fatty Acid-Binding Protein 1 (FABP1), FABP1 (gene 2168); assay: LTEA_HepaRG_FABP1: Life Technologies and Expression Analysis (LTEA) Assay for Fatty Acid-Binding Protein 1 (FABP1) using HepaRG (AID 2283494)
Method in brief: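 FABP1 expression by TaqMan qRT-PCR, normalised to three housekeeping genes, in HepaRG cells after 48 h chemical treatment. Eight-point half-log series topping at 100 uM in 0.5% DMSO, duplicates; gain or loss fitted relative to vehicle.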

[4] = read-out: Glutathione S-Transferase (GSTA2), GSTA2 (gene 2939); assay: LTEA_HepaRG_GSTA2: Life Technologies and Expression Analysis (LTEA) Assay for Glutathione S-Transferase (GSTA2) using HepaRG (AID 2283497)
Method in brief: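 GSTA2 transcript levels came from Fluidigm TaqMan qRT-PCR normalized to three housekeeping genes, fitted in both directions against DMSO. HepaRG cultures received chemicals for 48 h in serum-free induction medium (0.5% DMSO), 8 half-log concentrations up to 100 uM, duplicate.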

[5] = read-out: Glutamate-cysteine ligase catalytic (GCLC), GCLC (gene 2729); assay: LTEA_HepaRG_GCLC: Life Technologies and Expression Analysis (LTEA) Assay for Glutamate-cysteine ligase catalytic (GCLC) using HepaRG (AID 2283498)
Method in brief: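 Expression by TaqMan qRT-PCR, normalized to three housekeeping genes (ACTB, GAPDH, POLR2A), with up- or down-regulation fitted against DMSO. HepaRG cells dosed in duplicate for 48 h with 8 half-log concentrations up to 100 uM, vehicle 0.5% DMSO.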

[6] = read-out: growth arrest and DNA damage 45 (GADD45G), GADD45G (gene 10912); assay: LTEA_HepaRG_GADD45G: Life Technologies and Expression Analysis (LTEA) Assay for growth arrest and DNA damage 45 (GADD45G) using HepaRG (AID 2283499)
Method in brief: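 Differentiated human HepaRG cells, 48 h post-plating, exposed 48 h in serum-free induction medium to 8 half-log concentrations (top 100 uM, 0.5% DMSO) in duplicate. GADD45G mRNA measured by Fluidigm TaqMan qRT-PCR, normalized to ACTB, GAPDH, POLR2A; bidirectional fit versus DMSO.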

[7] = read-out: Glutamate-cysteine ligase regulatory (GCLM), GCLM (gene 2730); assay: LTEA_HepaRG_GCLM: Life Technologies and Expression Analysis (LTEA) Assay for Glutamate-cysteine ligase regulatory (GCLM) using HepaRG (AID 2283500)
Method in brief: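 Endpoint is GCLM transcript level by qRT-PCR, normalized to three housekeeping genes, after 48 h chemical exposure of human HepaRG cells (0.5% DMSO vehicle, top 100 uM, half-log dilutions). Fitting was bidirectional relative to DMSO.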

[8] = read-out: Glutathione S-transferase M3 (GSTM3), GSTM3 (gene 2947); assay: LTEA_HepaRG_GSTM3: Life Technologies and Expression Analysis (LTEA) Assay for Glutathione S-transferase M3 (GSTM3) using HepaRG (AID 2283501)
Method in brief: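 Differentiated human HepaRG cells were exposed in duplicate for 48 h in serum-free induction medium, 8 points from 100 uM top in half-log steps, 0.5% DMSO. GSTM3 mRNA was measured by TaqMan qRT-PCR, normalized to ACTB, GAPDH and POLR2A; bidirectional fit versus DMSO.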

[9] = read-out: Hypoxia-inducible factor 1-alpha (Homo sapiens) (UniProt Q16665); assay: LTEA_HepaRG_HIF1A: Life Technologies and Expression Analysis (LTEA) Assay for Hypoxia-inducible factor 1 (HIF1A) Trancription factor using HepaRG (AID 2283503)
Method in brief: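 HIF1A transcript level read by qRT-PCR (ACTB, GAPDH, POLR2A normalization) after 48 h chemical exposure of HepaRG cultures. Eight half-log concentrations, top 100 uM, 0.5% DMSO vehicle, duplicates; bidirectional curve fit against DMSO baseline.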

[10] = read-out: 3-Hydroxy-3-Methylglutaryl-CoA Synthase 2 (HMGCS2), HMGCS2 (gene 3158); assay: LTEA_HepaRG_HMGCS2: Life Technologies and Expression Analysis (LTEA) Assay for 3-Hydroxy-3-Methylglutaryl-CoA Synthase 2 (HMGCS2) using HepaRG (AID 2283504)
Method in brief: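 Human HepaRG cells in serum-free induction medium were exposed in duplicate for 48 h to 8-point half-log series from 100 uM top in 0.5% DMSO. HMGCS2 mRNA measured by TaqMan qRT-PCR, normalised to ACTB, GAPDH, POLR2A; bidirectional fit versus DMSO.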

[11] = read-out: Insulin Like Growth Factor 1 (IGF1), IGF1 (gene 3479); assay: LTEA_HepaRG_IGF1: Life Technologies and Expression Analysis (LTEA) Assay for Insulin Like Growth Factor 1 (IGF1) using HepaRG (AID 2283506)
Method in brief: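 Cells are thawed, plated and cultured 48 h, then exposed in duplicate to chemical (highest 100 uM, half-log steps, 0.5% DMSO) for another 48 h. Total RNA is analysed by Fluidigm qRT-PCR for IGF1 expression relative to vehicle.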

[12] = read-out: Intercellular Adhesion Molecule 1 (ICAM1), ICAM1 (gene 3383); assay: LTEA_HepaRG_ICAM1: Life Technologies and Expression Analysis (LTEA) Assay for Intercellular Adhesion Molecule 1 (ICAM1) using HepaRG (AID 2283507)
Method in brief: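 Differentiated human HepaRG cells in serum-free induction medium exposed 48 h in duplicate to 8 half-log concentrations (top 100 uM, 0.5% DMSO). ICAM1 mRNA quantified by TaqMan qRT-PCR, normalized to ACTB, GAPDH and POLR2A; bidirectional fitting versus DMSO.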

[13] = read-out: Insulin-like growth factor-binding protein 1 (IGFBP1), IGFBP1 (gene 3484); assay: LTEA_HepaRG_IGFBP1: Life Technologies and Expression Analysis (LTEA) Assay for Insulin-like growth factor-binding protein 1 (IGFBP1) using HepaRG (AID 2283508)
Method in brief: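 HepaRG cells, plated 48 h then switched to serum-free induction medium, exposed in duplicate for 48 h to 8-point half-log series from 100 uM in 0.5% DMSO. mRNA measured by qRT-PCR, normalized to ACTB/GAPDH/POLR2A; bidirectional fit versus DMSO.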

[14] = read-out: Interleukin 6 (IL6), IL6 (gene 3569); assay: LTEA_HepaRG_IL6: Life Technologies and Expression Analysis (LTEA) Assay for Interleukin 6 (IL6) using HepaRG (AID 2283509)
Method in brief: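 Transcript levels, normalized to three housekeeping genes, were quantified by qRT-PCR after 48 h chemical treatment of HepaRG cells. Eight-point half-log series from 100 uM in 0.5% DMSO, duplicates. Fitted both directions against DMSO baseline.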

[15] = read-out: Interleukin 6 Receptor (IL6R), IL6R (gene 3570); assay: LTEA_HepaRG_IL6R: Life Technologies and Expression Analysis (LTEA) Assay for Interleukin 6 Receptor (IL6R) using HepaRG (AID 2283510)
Method in brief: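 Cells were thawed, plated and cultured 48 h, then medium was changed to serum-free induction medium. Chemicals were added in duplicate (100 uM top, half-log steps, 0.5% DMSO) for 48 h. Lysates were analyzed by qRT-PCR for IL6R expression.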

[16] = read-out: Cytochrome P450 7A1 (Homo sapiens) (UniProt P22680); assay: LTEA_HepaRG_CYP7A1: Life Technologies and Expression Analysis (LTEA) Assay for Cytochrome P450 7A1 (CYP7A1) using HepaRG (AID 2283496)
Method in brief: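 HepaRG, 48 h exposure, 8-pt half-log series from 100 uM, 0.5% DMSO vehicle, duplicates. Readout: TaqMan qRT-PCR mRNA vs three housekeeping genes; bidirectional curve fit against DMSO baseline.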

[17] = read-out: Heat shock 70 kDa protein 1 (HSPA1A), gene 3303; assay: LTEA_HepaRG_HSPA1A: Life Technologies and Expression Analysis (LTEA) Assay for Heat shock 70 kDa protein 1 (HSPA1A) using HepaRG (AID 2283502)
Method in brief: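 Cells were plated and cultured for 48 h, then switched to serum-free induction medium. Chemicals were added at eight half-log concentrations up to 100 uM for 48 h. RNA was then isolated and HSPA1A measured by qRT-PCR with bidirectional curve fitting against DMSO.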

HGF (gene 3082) = assay: LTEA_HepaRG_HGF: Life Technologies and Expression Analysis (LTEA) Assay for Hepatocyte Growth Facto (HGF) using HepaRG (AID 2283505)
Method in brief: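 Differentiated HepaRG cells in serum-free induction medium exposed 48 h in duplicate, 8 half-log concentrations from 100 uM in 0.5% DMSO. HGF mRNA by qRT-PCR, normalised to ACTB, GAPDH, POLR2A; bidirectional fitting.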

Measured: AC50

Sequence of Cytochrome P450 3A7 (Homo sapiens) (P24462 whole entry, looked up): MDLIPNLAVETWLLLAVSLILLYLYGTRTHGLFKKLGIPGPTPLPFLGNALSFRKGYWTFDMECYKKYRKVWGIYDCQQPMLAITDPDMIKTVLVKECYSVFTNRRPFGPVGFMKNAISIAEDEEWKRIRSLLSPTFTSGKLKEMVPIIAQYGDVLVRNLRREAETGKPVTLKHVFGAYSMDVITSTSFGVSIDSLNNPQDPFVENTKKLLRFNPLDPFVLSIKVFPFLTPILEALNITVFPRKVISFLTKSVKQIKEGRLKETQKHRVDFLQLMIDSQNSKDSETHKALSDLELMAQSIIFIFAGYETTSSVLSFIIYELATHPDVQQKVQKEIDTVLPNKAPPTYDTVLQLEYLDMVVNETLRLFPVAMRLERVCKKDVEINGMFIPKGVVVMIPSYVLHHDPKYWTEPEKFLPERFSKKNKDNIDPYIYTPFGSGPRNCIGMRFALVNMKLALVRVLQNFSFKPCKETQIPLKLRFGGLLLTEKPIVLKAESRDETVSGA
Sequence of Hypoxia-inducible factor 1-alpha (Homo sapiens) (Q16665 whole entry, looked up): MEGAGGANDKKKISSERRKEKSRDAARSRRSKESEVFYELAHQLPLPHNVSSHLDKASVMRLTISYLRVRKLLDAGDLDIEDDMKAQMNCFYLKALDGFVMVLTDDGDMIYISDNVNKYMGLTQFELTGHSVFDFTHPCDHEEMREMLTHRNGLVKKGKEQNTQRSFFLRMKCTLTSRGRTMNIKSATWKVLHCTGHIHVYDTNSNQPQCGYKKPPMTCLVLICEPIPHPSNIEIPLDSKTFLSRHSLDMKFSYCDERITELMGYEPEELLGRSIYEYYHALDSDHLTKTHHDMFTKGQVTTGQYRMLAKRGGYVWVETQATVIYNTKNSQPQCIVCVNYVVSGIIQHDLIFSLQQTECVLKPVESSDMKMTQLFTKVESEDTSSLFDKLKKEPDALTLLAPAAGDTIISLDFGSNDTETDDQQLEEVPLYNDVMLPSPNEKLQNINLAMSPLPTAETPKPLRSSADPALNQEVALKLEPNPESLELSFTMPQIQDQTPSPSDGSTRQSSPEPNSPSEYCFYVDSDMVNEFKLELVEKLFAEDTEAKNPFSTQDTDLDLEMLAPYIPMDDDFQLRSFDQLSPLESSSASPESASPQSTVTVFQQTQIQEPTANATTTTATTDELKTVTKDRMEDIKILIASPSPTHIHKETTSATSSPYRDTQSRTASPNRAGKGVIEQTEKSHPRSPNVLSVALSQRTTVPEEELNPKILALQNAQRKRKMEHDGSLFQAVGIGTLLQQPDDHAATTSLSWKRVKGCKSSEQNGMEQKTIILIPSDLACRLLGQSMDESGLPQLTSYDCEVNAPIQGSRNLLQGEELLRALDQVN

CCOc1nc(C(Cl)(Cl)Cl)ns1
active: [2] 2.43 µM | [5] 0.939 µM | [7] 1.14 µM | [8] 22.9 µM | [11] 0.965 µM | [12] 1.38 µM | [13] 1.01 µM | [14] 15 µM | [15] 0.987 µM
inactive: [1] | CYP3A5 (gene 1577) | [3] | [4] | [6] | [9] | [10]

COCC(C)N(C(=O)CCl)c1c(C)csc1C (stereo not drawn)
active: [3] 50 µM | [16] 29.5 µM | [4] 25 µM | [5] 50 µM | [11] 50 µM
inactive: [1] | [2] | CYP3A5 (gene 1577) | [6] | [7] | [8] | [17] | [10] | HGF (gene 3082) | [12] | [13] | [15]
